Laboratory results from PubChem BioAssay (NCATS).
Inconclusive results are not listed. Activity calls are given as the source filed them. Calls come from the whole dose curve; as a rule, active = well fitted inhibition curve with a large enough effect; inconclusive = small, poorly fitted or top-dose-only effect; inactive = flat fitted curve, though single readings scatter.

Tests used:
Assay in all cases: qHTS profiling for inhibitors of Plasmodium falciparum proliferation (AID 504749); note: nearly all actives have a fitted effect of over 60% in size
Settings in all cases: P. falciparum in erythrocytes, SYBR Green DNA, 72 h; series mostly up to 28.7 µM
[1] = system: CP203
Summary of the method: (§1)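 P. falciparum-infected erythrocytes (0.3% parasitemia, 2.5% hematocrit final) were exposed to compounds for 72 h at 37 C in 5% CO2, then lysed with SYBR Green buffer overnight at room temperature; parasite DNA fluorescence was normalized to artemisinin and DMSO controls.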

[2] = system: CP211
Summary of the method: as §1

[3] = system: CP215
Summary of the method: as §1

[4] = system: CP217
Summary of the method: as §1

[5] = system: CP237
Summary of the method: as §1

[6] = system: CP238
Summary of the method: as §1

[7] = system: CP247
Summary of the method: as §1

[8] = system: CP250
Summary of the method: as §1

[9] = system: CP252
Summary of the method: as §1

[10] = system: CP256
Summary of the method: as §1

[11] = system: CP260
Summary of the method: as §1

[12] = system: CP262
Summary of the method: as §1

[13] = system: CP265
Summary of the method: as §1

[14] = system: CP266
Summary of the method: as §1

[15] = system: CP268
Summary of the method: as §1

[16] = system: CP269
Summary of the method: as §1

[17] = system: CP286
Summary of the method: as §1

[18] = system: CP291
Summary of the method: as §1

[19] = system: CP297
Summary of the method: as §1

[20] = system: CP305
Summary of the method: as §1

Measured: Potency
Potency is the fitted concentration of half-maximal effect.

Clc1ccccc1Cl
inactive: all assays above

CC(=O)OC1CN2CCC1CC2 (stereo not given)
inactive: all assays above

O=[N+]([O-])c1ccc(F)c([N+](=O)[O-])c1
inactive: all assays above

c1ccc2sc(SNC3CCCCC3)nc2c1
inactive: all assays above

CC(N)Cc1ccc(O)cc1 (stereo not given)
inactive: all assays above

O=C1CN(O)C(c2ccccc2)=c2cc(Cl)ccc2=N1
inactive: all assays above

CCON=O
inactive: all assays above

CCC(N)Cc1c[nH]c2ccccc12 (stereo not given)
inactive: all assays above

C=CCN1CCC23c4c5ccc(O)c4O[C@H]2C(=O)CC[C@@]3(O)C1C5 (stereo not given in full)
inactive: all assays above

ClC=C(Cl)Cl
inactive: all assays above

CN1c2ccccc2C(NCCCCCCC(=O)O)c2ccc(Cl)cc2S1(=O)=O (stereo not given)
inactive: all assays above

[O]=[Cd]
inactive: all assays above

CC(Cc1ccccc1)NC=O (stereo not given)
inactive: all assays above

ClCC1CO1 (stereo not given)
inactive: all assays above

O=C(O)C(Cl)(Cl)Cl
inactive: all assays above

O=C/C=C/c1ccccc1
inactive: all assays above

CCCCCl
inactive: all assays above

O=Cc1ccco1
inactive: all assays above

O=C1CCO1
inactive: all assays above

[O]=[Cr](=[O])([OH])[O][Cr](=[O])(=[O])[OH]
active: [5] 11.2 µM | [11] 11.2 µM
inactive: all other assays above

CN1C2CCC1CC(OC(c1ccccc1)c1ccc(Cl)cc1)C2 (stereo not given)
active: [1] 12 µM | [2] 15.1 µM | [3] 10.7 µM | [4] 7.08 µM | [5] 11.2 µM | [6] 10 µM | [7] 10 µM | [8] 10 µM | [9] 7.94 µM | [10] 7.08 µM | [11] 7.94 µM | [12] 5.36 µM | [13] 8.91 µM | [14] 13.5 µM | [15] 9.53 µM | [16] 9.53 µM | [17] 5.01 µM | [18] 12 µM | [19] 8.49 µM | [20] 12 µM

CC(C)(O)C1C2OC(=O)C1C1(O)CC3OC34C(=O)OC2C14C (stereo not given)
inactive: all assays above

CCCC(C)C1(CC)C(=O)NC(=O)NC1=O (stereo not given)
inactive: all assays above

O=[N+]([O-])C(Br)(CO)CO
inactive: all assays above

ClC(Cl)(Cl)Cl
inactive: all assays above

CC(=O)O[C@H]1CC[C@H]2[C@@H]3CCC4=CC(=O)CCC4=C3C=C[C@]12C
inactive: all assays above

Cn1sc(Cl)cc1=O
inactive: all assays above

N#CN
inactive: all assays above
